According to PubChem BioAssay AID1224864 (Chung Lab, Department of Pediatrics, Emory University, 2016):
Among all 2,000 compounds or so, about 20 (1%) were called active. How the calls were made is not given here. This excerpt belongs to a sample that is enriched for actives. Residues, ends and D or L forms follow the SMILES beside them. *: point of attachment. Boc = CC(C)(C)OC(=O)*; OBn = c1ccc(CO*)cc1

Each compound was assayed against Cystic fibrosis transmembrane conductance regulator (Homo sapiens) (UniProt P13569) (assay: F508del-CFTR plasma membrane relocalization enhancers – imaging, HeLa, high-content microscopy, immunofluorescence, primary screen (AID 1224864;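 further: HeLa cells stably expressing F508del-CFTR stained with 3G11 antibody against NBD1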;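 on plasma membrane CFTR intensity: mean immunofluorescence in a thin cell-margin band taken as plasma membrane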)). Settings: PM immunofluorescence imaging, 24 h, at 10 µM, stronger effect = higher value, relative to vehicle wells set at 100; total CFTR intensity: measured here: total cellular F508del-CFTR signal.
Sequence of Cystic fibrosis transmembrane conductance regulator (Homo sapiens) (P13569 whole entry, looked up, stated change not applied): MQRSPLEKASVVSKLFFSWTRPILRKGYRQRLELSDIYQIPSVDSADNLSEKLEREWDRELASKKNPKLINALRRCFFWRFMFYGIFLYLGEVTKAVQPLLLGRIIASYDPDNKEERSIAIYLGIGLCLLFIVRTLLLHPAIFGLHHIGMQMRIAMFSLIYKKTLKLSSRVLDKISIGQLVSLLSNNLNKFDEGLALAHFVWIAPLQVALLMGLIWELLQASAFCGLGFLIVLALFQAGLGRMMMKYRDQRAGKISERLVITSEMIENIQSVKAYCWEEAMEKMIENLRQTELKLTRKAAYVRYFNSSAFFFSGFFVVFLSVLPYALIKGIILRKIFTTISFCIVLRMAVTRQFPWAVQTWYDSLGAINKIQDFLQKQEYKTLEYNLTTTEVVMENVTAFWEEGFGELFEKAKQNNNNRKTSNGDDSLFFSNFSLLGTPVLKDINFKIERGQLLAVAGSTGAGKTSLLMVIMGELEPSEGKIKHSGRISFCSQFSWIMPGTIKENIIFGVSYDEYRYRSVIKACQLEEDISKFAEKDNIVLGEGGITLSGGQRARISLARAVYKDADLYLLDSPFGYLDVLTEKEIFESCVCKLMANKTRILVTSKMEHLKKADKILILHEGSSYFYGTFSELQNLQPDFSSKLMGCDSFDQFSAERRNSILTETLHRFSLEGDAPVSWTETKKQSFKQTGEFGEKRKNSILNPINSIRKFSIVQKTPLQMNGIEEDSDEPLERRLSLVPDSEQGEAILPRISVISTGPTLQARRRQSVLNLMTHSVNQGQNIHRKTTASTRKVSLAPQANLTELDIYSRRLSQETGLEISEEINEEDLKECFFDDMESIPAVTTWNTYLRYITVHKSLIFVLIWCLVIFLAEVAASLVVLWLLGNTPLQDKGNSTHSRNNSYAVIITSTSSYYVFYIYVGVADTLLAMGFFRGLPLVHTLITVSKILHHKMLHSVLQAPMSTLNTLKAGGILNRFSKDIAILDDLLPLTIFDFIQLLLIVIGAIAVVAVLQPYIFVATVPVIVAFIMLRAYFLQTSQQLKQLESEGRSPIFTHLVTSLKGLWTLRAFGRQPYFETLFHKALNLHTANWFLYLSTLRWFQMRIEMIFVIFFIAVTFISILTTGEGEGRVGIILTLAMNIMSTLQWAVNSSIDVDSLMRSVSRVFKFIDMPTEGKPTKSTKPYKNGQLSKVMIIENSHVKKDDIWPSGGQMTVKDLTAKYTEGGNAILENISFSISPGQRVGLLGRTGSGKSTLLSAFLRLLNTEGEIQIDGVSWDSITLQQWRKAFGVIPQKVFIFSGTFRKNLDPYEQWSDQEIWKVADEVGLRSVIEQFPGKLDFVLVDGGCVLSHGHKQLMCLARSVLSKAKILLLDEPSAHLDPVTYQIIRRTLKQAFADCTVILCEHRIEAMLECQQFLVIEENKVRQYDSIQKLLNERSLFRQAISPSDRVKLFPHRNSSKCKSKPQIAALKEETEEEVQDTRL

Structure (SMILES) | plasma membrane CFTR intensity | total CFTR intensity [%]
C#C[C@]1(O)CC[C@H]2[C@@H]3CCc4cc(O)ccc4[C@H]3CC[C@@]21C | 113% (inactive) | 106
CCOC(=O)c1ccccc1NC(=O)c1ccc(F)cc1 | 101% (inactive) | 103
COc1cc(CNc2nnnn2C)ccc1OCc1ccc(F)cc1Cl | 79% (inactive) | 78
CC1(C)C(=O)OC(c2cccs2)C2(CCCCC2)C1=O (stereo not drawn) | 102% (inactive) | 110
CC(C)CC(NC(=O)C(NC(=O)OC(C)(C)C)C(C)C)C(=O)NC(CCC(=O)OCc1ccccc1)C(N)=O (stereo not drawn) (Boc-Val-Leu-Glu(OBn)-NH2; configuration not given here) | 82% (inactive) | 80
C#C[C@]1(O)CC[C@H]2[C@@H]3CCc4cc(OC)ccc4[C@H]3CC[C@@]21C | 133% (active) | 141
CN1C(=O)C(O)(CC(=O)c2ccccc2O)c2cc(Br)ccc21 (stereo not drawn) | 159% (inactive) | 190
CC1(C)CC(c2csc(N)n2)CCO1 (stereo not drawn) | 90% (inactive) | 92
O=C(Oc1ccc2c3c(c(=O)oc2c1)CCCC3)c1ccco1 | 89% (inactive) | 85
O=C(CCCC(=O)OCC1CCCO1)OCC1CCCO1 (stereo not drawn) | 84% (inactive) | 84
O=C(/C=C/c1ccccc1)NCC1(c2ccccc2)CCOCC1 | 87% (inactive) | 84
Cc1cc(C(=O)NC(CC(C)C)C(=O)O)cc(C)c1[N+](=O)[O-] (stereo not drawn) | 73% (inactive) | 71
CC(=O)OCC(=O)[C@@]1(O)CC[C@H]2[C@@H]3CCC4=CC(=O)C=C[C@]4(C)[C@H]3[C@@H](O)C[C@@]21C | 89% (inactive) | 94
N/C(=N/OS(=O)(=O)c1ccc([N+](=O)[O-])cc1)c1ccncc1 | 87% (inactive) | 85
CCOC(=O)/C=C1\NC(C)(C)Cc2cc(OC)c(OC)cc21 | 86% (inactive) | 89
COc1ccc2[nH]c3c(c2c1)CCNC3C1CC=C(C)CC1 (stereo not drawn) | 99% (inactive) | 117
CN/C(=C/[N+](=O)[O-])NCCSCc1ccc(CN(C)C)o1 | 88% (inactive) | 83
O=C1C=CC(=O)C(C2=C3C(=O)N(CCc4ccccc4)CC(=O)N3CCC2)=C1 | 108% (active) | 124
COc1ccc(/C=N\NC(=O)CCc2c(C)n[nH]c2C)c(OC)c1OC | 82% (inactive) | 77
Cc1ccc(/C=N/Nc2nc(C(C)(C)C)cs2)o1 | 135% (active) | 153
CO[C@H]1C=CO[C@@]2(C)Oc3c(C)c(O)c4c(O)c(c(/C=N/N5CCN(C)CC5)c(O)c4c3C2=O)NC(=O)C(C)=CC=C[C@H](C)[C@H](O)[C@@H](C)[C@@H](O)[C@@H](C)[C@H](OC(C)=O)[C@@H]1C | 113% (active) | 137
COc1ccc(OC(C)C(=O)Nc2ccc([N+](=O)[O-])cc2)cc1 (stereo not drawn) | 76% (inactive) | 72

Structure (SMILES) | plasma membrane CFTR intensity | total CFTR intensity [%]
O=C(CCCCC(=O)NC1CCCC1)NC1CCCC1 | 90% (inactive) | 90
CCOC(=O)C1=C(N)Oc2c(c(=O)[nH]c3ccccc23)C1c1ccccc1 (stereo not drawn) | 93% (inactive) | 96
COc1ccccc1NC(=O)N1CCc2[nH]c3ccc(Cl)cc3c2C1 | 92% (inactive) | 84
O=C(NCCO)c1ccc(Cl)c(Cl)c1 | 90% (inactive) | 90
CC(=O)c1c[nH]c2ccc(C)cc2c1=O | 83% (inactive) | 84
CCOc1ccc(NC(=O)N[C@@H](CCSC)C(=O)OC)cc1 | 88% (inactive) | 88
O=C(CN1C(=O)c2ccccc2S1(=O)=O)Nc1ccccc1 | 84% (inactive) | 82
CCOC(=O)c1ccc(NC(=S)NCCc2ccccc2F)cc1 | 81% (inactive) | 78
CCN(CC)CCOC(=O)C(c1ccccc1)c1ccccc1 | 86% (inactive) | 84
O=C(N/N=C\c1cc([N+](=O)[O-])ccc1N1CCOCC1)c1ccccn1 | 79% (inactive) | 75
CC(=O)[C@@]1(O)CC[C@H]2[C@@H]3CCC4=CC(=O)CC[C@]4(C)[C@H]3CC[C@@]21C | 88% (inactive) | 89
Cc1ncoc1C(=O)N1CCCC(C(=O)c2ccc(-c3ccccc3)c(F)c2)C1 (stereo not drawn) | 82% (inactive) | 75
CCn1c(C)cc2c(c1=O)C(c1ccccc1)C(C(=O)OC)=C(N)O2 (stereo not drawn) | 90% (inactive) | 94
CCCC1O[C@@H]2C[C@H]3[C@@H]4CCC5=CC(=O)C=C[C@]5(C)[C@H]4[C@@H](O)C[C@]3(C)[C@]2(C(=O)CO)O1 (stereo partly drawn) | 123% (active) | 137
CC1(C)Cc2ccccc2-c2n[nH]c(=S)n21 | 93% (inactive) | 97
CC(=O)NC(Cc1ccccc1)C(=O)OCC(=O)c1ccccc1 (stereo not drawn) | 77% (inactive) | 78
CCc1cc(=O)oc2cc(OCC=C(C)C)ccc12 | 95% (inactive) | 98
Cn1c(=O)[nH]c(=O)c2c1nc(Br)n2CCCO | 81% (inactive) | 84
CCN(CC)CCNc1ccc(CO)c2sc3ccccc3c(=O)c12 | 207% (active) | 238
S=C(c1ccc2c(c1)OCO2)N1CCCCC1 | 83% (inactive) | 85
CCC(CO)NCCNC(CC)CO (stereo not drawn) | 86% (inactive) | 88
CC1CCCc2sc3ncn(N)c(=N)c3c21 (stereo not drawn) | 71% (inactive) | 71
